Of roughly 7,900 targets only a part is listed; those with a hit were picked by preference. About 0.6% of all pairs of compound and target were hits.
Assays:
Test in all cases: log2 fold change, soluble protein after heating vs DMSO (PISA); higher = thermal stabilisation; K562 cells, 10 uM, 30 min; active = over 0.2 and 3.5 SD of the protein, either way, in both replicates (recomputed)
saracatinib = compound: CN1CCN(CCOc2cc(OC3CCOCC3)c3c(Nc4c(Cl)ccc5c4OCO5)ncnc3c2)CC1 [saracatinib]
Outline: (§1)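 Quantification of soluble protein used TMTpro 16plex LC-MS/MS, with channel sums equalised. Samples were the supernatant after 21,000xg for 90 min of pooled aliquots from K562 cells (2×10^6 cells/mL) treated with 10 μM compound for 30 min, heated for 3 min over 48°C-58°C, and extracted in PBS with 0.5% NP-40 at 4°C. Values, from duplicates, describe thermal stability against control samples on a log2 fold-change scale.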

sotrastaurin = compound: CN1CCN(c2nc(C3=C(c4c[nH]c5ccccc45)C(=O)NC3=O)c3ccccc3n2)CC1 [sotrastaurin]
Outline: as §1

alvocidib = compound: CN1CC[C@H](c2c(O)cc(O)c3c(=O)cc(-c4ccccc4Cl)oc23)[C@H](O)C1 [alvocidib]
Outline: as §1

Tubastatin A = compound: CN1CCc2c(c3ccccc3n2Cc2ccc(C(=O)NO)cc2)C1 [Tubastatin A]
Outline: as §1

[1] = compound: CNC(=O)C1=CC=CC=C1NC2=NC(=NC=C2Cl)NC3=C(C=C(C=C3)N4CCOCC4)OC
Outline: as §1

defactinib = compound: CNC(=O)c1ccc(Nc2ncc(C(F)(F)F)c(NCc3nccnc3N(C)S(C)(=O)=O)n2)cc1 [defactinib]
Outline: as §1

rucaparib = compound: CNCc1ccc(-c2[nH]c3cc(F)cc4c3c2CCNC4=O)cc1 [rucaparib]
Outline: as §1

[2] = compound: CNc1nc(-c2ccc3c(N)n[nH]c3c2)cc(N2C[C@@H](C(=O)NC3CCCCC3)CC[C@H]2C)n1
Outline: as §1

encorafenib = compound: COC(=O)N[C@@H](C)CNc1nccc(-c2cn(C(C)C)nc2-c2cc(Cl)cc(NS(C)(=O)=O)c2F)n1 [encorafenib]
Outline: as §1

[3] = compound: COC(=O)[C@H](CCSC)NC(=O)C1=C(C=C(C=C1)NC[C@H](CS)N)C2=CC=CC=C2
Outline: as §1

Measured: log2 fold change

RAB3GAP2 (UniProt Q9H2M9)
Chain of UniProt Q9H2M9 (Q9H2M9 whole entry, looked up): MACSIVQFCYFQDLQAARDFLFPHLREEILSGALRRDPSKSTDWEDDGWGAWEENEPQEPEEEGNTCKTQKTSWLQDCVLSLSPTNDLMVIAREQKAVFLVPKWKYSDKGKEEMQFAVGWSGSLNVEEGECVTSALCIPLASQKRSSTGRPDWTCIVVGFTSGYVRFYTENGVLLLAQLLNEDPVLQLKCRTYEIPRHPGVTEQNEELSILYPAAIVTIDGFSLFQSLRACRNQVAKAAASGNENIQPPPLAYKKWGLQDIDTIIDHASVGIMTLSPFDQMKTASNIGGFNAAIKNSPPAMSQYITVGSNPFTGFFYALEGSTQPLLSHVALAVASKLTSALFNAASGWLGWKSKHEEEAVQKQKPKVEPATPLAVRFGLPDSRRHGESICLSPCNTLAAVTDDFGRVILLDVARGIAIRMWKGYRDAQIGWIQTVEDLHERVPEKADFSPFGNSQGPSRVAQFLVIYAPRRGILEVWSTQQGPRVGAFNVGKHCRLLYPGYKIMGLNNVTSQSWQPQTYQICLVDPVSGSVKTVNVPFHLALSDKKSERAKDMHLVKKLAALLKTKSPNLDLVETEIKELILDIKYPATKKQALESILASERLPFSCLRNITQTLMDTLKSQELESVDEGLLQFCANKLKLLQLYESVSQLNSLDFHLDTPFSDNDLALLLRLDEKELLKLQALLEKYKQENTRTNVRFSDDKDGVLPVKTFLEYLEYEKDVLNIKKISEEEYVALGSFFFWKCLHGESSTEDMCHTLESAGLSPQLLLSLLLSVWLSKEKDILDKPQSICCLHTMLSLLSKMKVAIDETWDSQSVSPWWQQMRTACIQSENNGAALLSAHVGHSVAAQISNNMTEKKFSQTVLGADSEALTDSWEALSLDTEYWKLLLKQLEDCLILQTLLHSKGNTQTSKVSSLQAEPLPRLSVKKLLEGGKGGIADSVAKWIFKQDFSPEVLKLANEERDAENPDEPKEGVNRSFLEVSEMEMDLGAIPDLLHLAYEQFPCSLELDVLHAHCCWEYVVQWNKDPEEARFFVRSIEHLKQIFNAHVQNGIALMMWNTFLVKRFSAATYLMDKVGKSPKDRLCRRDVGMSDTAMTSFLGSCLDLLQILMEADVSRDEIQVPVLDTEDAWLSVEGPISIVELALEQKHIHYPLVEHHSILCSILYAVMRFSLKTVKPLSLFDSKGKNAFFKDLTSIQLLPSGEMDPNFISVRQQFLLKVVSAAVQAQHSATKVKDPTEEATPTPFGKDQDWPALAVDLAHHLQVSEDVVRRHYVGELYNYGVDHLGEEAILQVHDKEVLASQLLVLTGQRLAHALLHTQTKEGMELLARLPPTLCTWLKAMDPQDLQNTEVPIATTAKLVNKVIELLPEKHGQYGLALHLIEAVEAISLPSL
inactive: saracatinib -0.111 | sotrastaurin -0.195 | alvocidib -0.013 | Tubastatin A 0.058 | [1] 0.017 | defactinib -0.064 | rucaparib 0.205 | [2] 0.039 | encorafenib 0.189 | [3] -0.089

RAD50 isoform 2 (UniProt Q92878)
Chain of UniProt Q92878 (Q92878 whole entry, looked up): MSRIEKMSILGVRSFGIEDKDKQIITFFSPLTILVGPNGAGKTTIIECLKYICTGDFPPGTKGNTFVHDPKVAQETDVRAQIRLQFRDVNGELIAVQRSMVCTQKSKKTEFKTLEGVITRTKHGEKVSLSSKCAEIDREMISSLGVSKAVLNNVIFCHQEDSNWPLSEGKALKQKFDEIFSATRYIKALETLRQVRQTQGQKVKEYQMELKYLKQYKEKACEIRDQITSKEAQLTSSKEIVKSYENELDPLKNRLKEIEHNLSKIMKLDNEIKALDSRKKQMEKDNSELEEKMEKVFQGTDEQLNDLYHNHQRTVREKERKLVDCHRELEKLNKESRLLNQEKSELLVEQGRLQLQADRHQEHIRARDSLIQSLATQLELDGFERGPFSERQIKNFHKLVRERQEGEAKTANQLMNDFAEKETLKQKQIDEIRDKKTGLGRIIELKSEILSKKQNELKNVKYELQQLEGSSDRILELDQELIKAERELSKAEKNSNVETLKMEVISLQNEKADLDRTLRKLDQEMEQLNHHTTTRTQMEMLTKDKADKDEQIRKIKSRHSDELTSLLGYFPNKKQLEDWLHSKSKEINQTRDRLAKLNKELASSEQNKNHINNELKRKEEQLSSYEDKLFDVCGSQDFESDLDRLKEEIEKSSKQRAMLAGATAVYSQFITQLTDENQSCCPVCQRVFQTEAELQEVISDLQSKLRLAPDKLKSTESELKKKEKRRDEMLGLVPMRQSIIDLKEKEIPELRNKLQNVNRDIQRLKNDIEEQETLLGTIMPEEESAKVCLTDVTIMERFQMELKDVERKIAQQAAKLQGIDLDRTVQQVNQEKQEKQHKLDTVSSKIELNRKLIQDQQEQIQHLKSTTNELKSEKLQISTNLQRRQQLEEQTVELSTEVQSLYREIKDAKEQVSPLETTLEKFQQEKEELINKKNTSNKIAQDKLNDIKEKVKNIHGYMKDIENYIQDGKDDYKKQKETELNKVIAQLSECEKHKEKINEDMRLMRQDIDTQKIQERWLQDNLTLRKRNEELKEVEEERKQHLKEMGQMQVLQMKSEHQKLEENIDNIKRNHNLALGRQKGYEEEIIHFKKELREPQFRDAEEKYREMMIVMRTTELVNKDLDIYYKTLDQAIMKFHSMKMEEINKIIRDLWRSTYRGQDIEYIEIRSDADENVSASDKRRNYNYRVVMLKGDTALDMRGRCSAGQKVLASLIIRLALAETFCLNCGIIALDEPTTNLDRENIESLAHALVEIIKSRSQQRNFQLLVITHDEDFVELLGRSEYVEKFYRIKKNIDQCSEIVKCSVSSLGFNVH
inactive: saracatinib 0.012 | sotrastaurin -0.024 | alvocidib -0.084 | Tubastatin A -0.025 | [1] 0 | defactinib -0.103 | rucaparib 0.006 | [2] 0.006 | encorafenib 0.008 | [3] -0.019

SASH1 (UniProt O94885)
inactive: saracatinib -0.081 | sotrastaurin -0.043 | alvocidib -0.035 | Tubastatin A 0.04 | [1] -0.019 | defactinib -0.064 | rucaparib 0.03 | [2] -0.015 | encorafenib 0.013 | [3] -0.022

SH2D1B (UniProt O14796)
Chain of UniProt O14796 (O14796 whole entry, looked up): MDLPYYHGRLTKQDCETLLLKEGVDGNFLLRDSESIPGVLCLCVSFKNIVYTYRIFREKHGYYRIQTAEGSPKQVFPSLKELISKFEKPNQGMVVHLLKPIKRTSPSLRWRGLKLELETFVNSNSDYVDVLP
inactive: sotrastaurin 0.05 | alvocidib -0.029 | Tubastatin A -0.046 | [1] -0.214 | defactinib -0.06 | rucaparib 0.045 | [2] -0.026 | encorafenib 0.295 | [3] 0.242
active: saracatinib -1

RAB5C isoform 2 (UniProt P51148)
Chain of UniProt P51148 (P51148 whole entry, looked up): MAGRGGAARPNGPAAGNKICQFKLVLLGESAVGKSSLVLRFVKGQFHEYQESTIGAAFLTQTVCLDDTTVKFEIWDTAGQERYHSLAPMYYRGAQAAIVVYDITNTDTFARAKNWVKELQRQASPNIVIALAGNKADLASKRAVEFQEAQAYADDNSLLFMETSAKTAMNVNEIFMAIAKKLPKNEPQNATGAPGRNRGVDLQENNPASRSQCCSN
inactive: saracatinib 0.08 | sotrastaurin -0.011 | alvocidib 0.011 | Tubastatin A 0.013 | [1] -0.013 | defactinib -0.011 | rucaparib -0.02 | [2] 0.003 | encorafenib -0.039 | [3] 0.017

SH3GL1 (UniProt Q99961)
Chain of UniProt Q99961 (Q99961 whole entry, looked up): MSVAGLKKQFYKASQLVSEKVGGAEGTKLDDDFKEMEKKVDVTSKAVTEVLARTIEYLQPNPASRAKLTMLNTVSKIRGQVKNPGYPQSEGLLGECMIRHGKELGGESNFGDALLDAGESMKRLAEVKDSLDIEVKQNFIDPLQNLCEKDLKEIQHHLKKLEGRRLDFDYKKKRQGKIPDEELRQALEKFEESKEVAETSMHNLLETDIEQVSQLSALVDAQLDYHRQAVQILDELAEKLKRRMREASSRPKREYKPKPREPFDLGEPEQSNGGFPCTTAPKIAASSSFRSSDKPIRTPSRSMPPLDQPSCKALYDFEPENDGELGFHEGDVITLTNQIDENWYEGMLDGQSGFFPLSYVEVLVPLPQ
inactive: saracatinib -0.157 | sotrastaurin -0.163 | alvocidib -0.118 | Tubastatin A 0.092 | [1] -0.035 | defactinib -0.116 | rucaparib 0.022 | [2] 0.054 | encorafenib 0.062 | [3] -0.043

RAP1GDS1 isoform 5 (UniProt P52306)
Chain of UniProt P52306 (P52306 whole entry, looked up): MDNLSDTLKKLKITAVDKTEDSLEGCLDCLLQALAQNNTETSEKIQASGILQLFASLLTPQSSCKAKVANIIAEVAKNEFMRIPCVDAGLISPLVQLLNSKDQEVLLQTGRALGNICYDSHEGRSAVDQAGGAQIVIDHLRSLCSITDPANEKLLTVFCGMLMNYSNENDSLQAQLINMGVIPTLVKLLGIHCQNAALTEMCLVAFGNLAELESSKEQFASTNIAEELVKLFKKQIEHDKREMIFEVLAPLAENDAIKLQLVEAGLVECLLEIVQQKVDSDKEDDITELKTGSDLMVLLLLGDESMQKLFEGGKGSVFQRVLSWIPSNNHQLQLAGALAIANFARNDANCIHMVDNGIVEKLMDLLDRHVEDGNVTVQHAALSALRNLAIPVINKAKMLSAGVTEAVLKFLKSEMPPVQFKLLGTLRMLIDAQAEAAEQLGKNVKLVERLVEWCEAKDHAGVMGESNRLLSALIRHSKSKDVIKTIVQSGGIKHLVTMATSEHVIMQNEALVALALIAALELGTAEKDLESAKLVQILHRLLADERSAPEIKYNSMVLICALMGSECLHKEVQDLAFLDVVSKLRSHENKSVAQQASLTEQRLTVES
inactive: saracatinib 0.004 | sotrastaurin -0.077 | alvocidib -0.069 | Tubastatin A -0.01 | [1] 0.006 | defactinib -0.017 | rucaparib -0.006 | [2] -0.024 | encorafenib 0.176 | [3] 0.139

SERINC3 (UniProt Q13530)
Chain of UniProt Q13530 (Q13530 whole entry, looked up): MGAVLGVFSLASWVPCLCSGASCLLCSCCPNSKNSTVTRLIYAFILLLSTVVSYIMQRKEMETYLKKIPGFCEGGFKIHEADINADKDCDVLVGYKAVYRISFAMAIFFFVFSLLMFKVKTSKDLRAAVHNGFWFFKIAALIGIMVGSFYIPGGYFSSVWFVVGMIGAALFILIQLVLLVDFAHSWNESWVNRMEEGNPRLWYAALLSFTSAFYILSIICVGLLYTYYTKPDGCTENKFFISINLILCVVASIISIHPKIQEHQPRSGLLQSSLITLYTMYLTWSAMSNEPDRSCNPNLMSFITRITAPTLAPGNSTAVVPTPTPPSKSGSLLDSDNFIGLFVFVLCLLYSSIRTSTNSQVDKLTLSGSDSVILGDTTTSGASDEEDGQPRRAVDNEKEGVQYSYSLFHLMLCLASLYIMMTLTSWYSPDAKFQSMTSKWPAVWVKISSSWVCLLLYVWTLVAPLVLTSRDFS
inactive: saracatinib 0.002 | sotrastaurin 0.119 | alvocidib 0.134 | Tubastatin A -0.06 | [1] -0.043 | defactinib -0.016 | rucaparib 0.006 | [2] -0.216 | encorafenib -0.017 | [3] -0.065

SETD3 (UniProt Q86TU7)
inactive: saracatinib 0.008 | sotrastaurin 0.012 | alvocidib -0.071 | Tubastatin A -0.056 | [1] 0.014 | defactinib -0.004 | rucaparib 0.022 | [2] 0.032 | encorafenib -0.009 | [3] 0

RPS18 (UniProt P62269)
inactive: saracatinib -0.022 | sotrastaurin 0.039 | alvocidib 0.2 | Tubastatin A 0.105 | [1] 0.071 | defactinib 0.21 | rucaparib 0.152 | [2] 0.041 | encorafenib 0.008 | [3] 0.04

RPS9 (UniProt P46781)
inactive: saracatinib -0.044 | sotrastaurin -0.015 | alvocidib 0.237 | Tubastatin A 0.119 | [1] 0.083 | defactinib 0.226 | rucaparib 0.108 | [2] 0.095 | encorafenib 0.118 | [3] -0.027

RAB5IF isoform 5 (UniProt Q9BUV8)
Chain of UniProt Q9BUV8 (Q9BUV8 whole entry, looked up): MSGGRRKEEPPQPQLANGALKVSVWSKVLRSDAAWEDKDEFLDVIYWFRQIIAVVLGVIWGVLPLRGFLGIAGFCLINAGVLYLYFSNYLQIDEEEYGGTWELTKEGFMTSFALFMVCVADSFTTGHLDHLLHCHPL
inactive: saracatinib 0.114 | sotrastaurin -0.018 | alvocidib -0.115 | Tubastatin A -0.139 | [1] -0.08 | defactinib -0.01 | rucaparib -0.014 | [2] -0.018 | encorafenib 0.08 | [3] 0.031

RPS13 (UniProt P62277)
inactive: saracatinib -0.149 | sotrastaurin 0 | alvocidib 0.287 | Tubastatin A 0.106 | [1] 0.097 | defactinib 0.339 | rucaparib 0.261 | [2] 0.111 | encorafenib 0.137 | [3] 0.031

RRP36 (UniProt Q96EU6)
inactive: saracatinib -0.021 | sotrastaurin -0.067 | alvocidib 0.211 | Tubastatin A 0.17 | [1] 0.073 | defactinib 0.351 | rucaparib 0.057 | [2] 0.007 | encorafenib 0.092 | [3] 0.05

RFC3 (UniProt P40938)
Chain of UniProt P40938 (P40938 whole entry, looked up): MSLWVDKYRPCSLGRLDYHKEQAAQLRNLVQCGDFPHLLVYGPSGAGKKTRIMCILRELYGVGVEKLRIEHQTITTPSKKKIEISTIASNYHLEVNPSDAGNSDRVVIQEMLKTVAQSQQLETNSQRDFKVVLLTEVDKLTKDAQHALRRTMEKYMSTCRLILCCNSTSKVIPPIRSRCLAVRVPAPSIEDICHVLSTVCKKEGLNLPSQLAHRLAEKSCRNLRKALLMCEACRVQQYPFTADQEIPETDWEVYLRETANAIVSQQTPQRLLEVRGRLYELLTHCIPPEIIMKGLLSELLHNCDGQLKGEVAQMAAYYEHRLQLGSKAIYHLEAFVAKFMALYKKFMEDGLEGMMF
inactive: saracatinib -0.021 | sotrastaurin 0.032 | alvocidib -0.036 | Tubastatin A 0.023 | [1] 0.031 | defactinib -0.052 | rucaparib -0.011 | [2] 0.007 | encorafenib 0.062 | [3] -0.058

From the supplement of paper PMC10849652
